Data: the supplement of paper PMC3334620
Over roughly 33,000 sequences, “E-score (-0.5 to 0.5)” has its median near -0.016; the highest 2% begin near 0.31. Many of the other results were omitted from the sample, so the highest values are more common in it than they were.

target: Cst6 (UniProt P40535); assay: PBM E-score (8-mer binding enrichment) (E-score (-0.5 to 0.5)); higher = stronger / more preferred TF binding; details: protein concentration: 200 nM; construct: GST-DNA-binding domain
Summary of the method: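 Each ungapped eight-base word and its reverse complement, pooled, received an E-score from the Universal PBM Analysis Suite. Underlying scans, normalised with masliner, recorded fluorescent anti-GST bound to GST-tagged yeast transcription factors. These were applied at about 100-200 nM to universal all-10-mer Agilent arrays double-stranded by primer extension.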

Chain of UniProt P40535 (P40535 whole entry, the tested form may be a part): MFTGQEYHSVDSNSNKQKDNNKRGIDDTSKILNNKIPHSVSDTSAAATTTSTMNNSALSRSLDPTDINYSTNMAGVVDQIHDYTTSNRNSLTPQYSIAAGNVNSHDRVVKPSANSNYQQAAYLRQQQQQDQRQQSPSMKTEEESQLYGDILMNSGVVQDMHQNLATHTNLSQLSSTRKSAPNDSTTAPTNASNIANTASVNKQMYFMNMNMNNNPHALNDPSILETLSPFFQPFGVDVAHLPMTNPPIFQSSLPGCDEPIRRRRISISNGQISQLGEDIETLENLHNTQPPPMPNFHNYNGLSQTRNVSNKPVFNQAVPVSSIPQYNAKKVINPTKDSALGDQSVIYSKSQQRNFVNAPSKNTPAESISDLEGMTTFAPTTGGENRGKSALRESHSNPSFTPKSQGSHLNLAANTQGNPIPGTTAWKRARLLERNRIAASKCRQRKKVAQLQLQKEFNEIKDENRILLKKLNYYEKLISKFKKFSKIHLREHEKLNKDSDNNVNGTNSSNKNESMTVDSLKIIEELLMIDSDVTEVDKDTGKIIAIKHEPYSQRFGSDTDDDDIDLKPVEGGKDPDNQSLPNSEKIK

Sequence	PBM E-score
ACGCGGCG	0.363
ACTGTGTA	-0.043
CCAAGCGA	-0.309
TCCCCACA	-0.103
ATTTCATG	0.00873
CTTTCTGC	0.0175
CTCAGACC	-0.22
AACGTCCA	0.0436
AAAATGAA	0.155
GTTGACGA	0.192
TCTACAGA	-0.0513
CGGTCGTA	-0.304
AATGACGA	0.451
GATGACAA	0.333
GTGCGTGA	0.136
CTGAAACA	-0.0169
GTTGGCTA	-0.0861
ACGGCGGG	0.108
CCATTGCA	0.024
CGGCGTCA	0.34
ATGCCGTA	0.372
AAACCATG	-0.0483
AGTAATCA	0.116
TAACGTTA	0.149
AGGTCACA	-0.0345

Sequence	PBM E-score
ATGTAATC	0.299
CCAGGGCC	-0.39
AGGTAACT	0.106
ACTACCTC	0.0105
ATTACGTA	0.49
CTTATTAC	0.231
GATGATAA	0.257
ACTCAAGT	-0.053
CCGATCTC	-0.145
ACAATGGG	0.0198
ACTCTTGA	-0.103
TAATTACA	0.277
ACGCTGCT	-0.22
AAACAGGT	0.0221
TAATGCCA	0.197
CCCACGGG	-0.214
GGCACGTA	0.119
CATTTCAA	0.222
AAGCACGT	0.0741
ATACATCA	0.398
ATCATGAC	0.446
AGAAAATG	0.0622
GTACGTAA	0.449
TCATGACA	0.392
ATAATATG	0.273

Sequence	PBM E-score
CGACCTCA	0.0422
ATAATAAC	0.205
GCCGTGCA	0.279
ATACGTCG	0.215
ACGGTGAT	0.121
ACGTCATA	0.494
CTTGCGGC	-0.0317
AATGATAG	0.174
AAGTACCT	-0.196
ACCGGTGC	-0.105
ATCATCAT	0.355
ATCATACC	0.259
ATTACATC	0.433
CCGATGAC	0.336
CAAGGCAG	-0.119
GATTACGC	0.329
CAGGTTAG	-0.116
AGTGATAT	0.0988
CCGTTGCG	0.0674
CAATTACC	0.138
AGGATCAG	-0.266
CACCTGGA	-0.135
CTAATAAA	0.169
ACGGCACG	0.348
AGGTGACA	0.278

Sequence	PBM E-score
AGCGGAAT	-0.0286
GATGCACC	-0.163
ATAAAAAG	0.307
TCGGACAA	0.0914
GCGATTAC	0.184
AAGAATTG	0.182
AGAACGTC	0.142
CCGCGCGA	0.255
ACTATTAC	0.201
AGTCCCTG	-0.223
ATACGGGC	-0.204
GAAAAGCA	-0.0869
CGGCAACG	0.0207
TCGAAGCA	-0.0376
CTGCTTAC	0.00293
GAGCTAAA	-0.0615
ACCCGACT	-0.16
CCGTTATA	-0.00095
CCATCATC	0.146
CGATTACG	0.349
GCACGCAA	-0.0783
CTAGCTAG	-0.074
ATAACGTG	0.213
GCGGCAGC	-0.104
GAGACACA	-0.0694

Sequence	PBM E-score
CTATGTCC	-0.152
GGCGGGCA	-0.0394
TAACCACA	0.0592
GTATATTA	0.261
ACACGTCA	0.481
ACGCGTCA	0.381
CACGTCTA	-0.0114
CGCGGCAA	0.134
CTCCTTTA	-0.251
ATTATATA	0.239
ACCGTGAC	0.291
AACGTAAA	0.274
GGACGAAA	0.0732
CAGTTTTA	0.00126
AGAATGAA	0.207
AATGACAA	0.267
AGACAAAT	0.159
TTAATAAA	0.307
GGGCTCGA	-0.112
ACGTGACG	0.451
ATTTGTTC	0.332
CATCACCG	0.305
AGGCGCCT	0.207
TAATGAAA	0.261
CATGACCA	0.0978

Sequence	PBM E-score
ACGGCTCG	0.312
GCATGTCA	0.287
ATATATAA	0.324
ATTTTAAA	0.308
ATTCGATG	0.105
ATGGGTCC	-0.242
CATATAAA	0.236
CTGATATA	0.179
AGCACCTA	-0.227
TGCCAAAA	0.0693
CGGTTAAG	-0.0846
ATACATAC	0.0814
ACGGGGCC	0.00152
CAAGAACA	0.053
AGGGTGAC	0.345
GAAATGAA	0.237
ATAATTAC	0.349
ATTACGTC	0.485
GCCGTATA	0.367
CGCCAGCC	-0.193
GCCGCGGA	0.0146
CTAACGTC	0.356
GCCAACCA	-0.0975
CCACCTAA	-0.0425
AGTATGAA	0.0821

Sequence	PBM E-score
CCATCATA	0.122
CATCGTCG	-0.112
GTCATGAA	0.268
ACGCTGGC	-0.207
GCGGCGTA	0.23
CTGAGAGC	-0.0922
GAAACCTA	-0.148
AAATGGCC	-0.0934
AGCCGCAC	0.188
ACGGGTCA	-0.0243
GGATGTCA	0.277
AGGGGCTG	-0.271
GCACGTAC	-0.00487
CCTCACCC	0.0853
CACCGCAG	-0.116
AACTGAGC	-0.152
CACGTAAG	0.292
AATTTACG	0.296
CGCTGCAC	-0.0108
CGTATGAG	0.133
ACACGGCT	0.266
CATGATAC	0.251
CGGCGGTA	0.128
GCATTGTA	0.047
TAATGAGA	0.0949

Sequence	PBM E-score
AGGCTAAC	-0.114
AGCCAGTC	-0.244
ACGTACGC	0.229
AGGCTGGC	-0.195
GATGATCC	0.00428
ATAAGAAT	0.253
CCGTGACA	0.15
CAACTGAC	0.0886
GCATCAGA	0.159
CAGTGACA	0.248
ACGACGGA	0.0762
AAATATAA	0.233
GATAACCA	-0.0596
CAAAAAAA	0.32
AATTGCGC	0.309
AATTGGCG	0.198
GAAATTGA	0.153
CTCGAAAC	0.0781
ATGACGTC	0.497
ACGGCAGA	0.064
GCATAATA	0.227
TGACAAAA	0.337
GAGGGCTA	-0.27
GCCTTAAA	0.151
AAAATTAG	0.159

Sequence	PBM E-score
ATTTGCTA	0.156
AAGTCACA	0.119
GCAGTAAC	-0.065
AGCCCCAC	-0.161
GACGTCGC	0.236
AATCCAAT	0.139
GTATGTTA	0.182
CAACGTCC	-0.263
ATTATGTA	0.355
CTGACGCA	0.332
AATGACAT	0.422
CCGGGTTA	-0.281
CCCCTTAA	-0.212
AGAACCGA	-0.127
ATGTAACG	0.235
CTCGCATC	0.00499
TATTACGA	0.283
GATGTCAA	0.245
GTTTTATA	0.122
